# Most compounds without a hit are left out; they make up all but 0.77% or so of the library.
# Vif-APOBEC3G blk – blocks the Vif interaction with human APOBEC3G | hit rate 0.076% among 410,000 | Potency, µM (titrated, usually from 46.1 µM), for the others: at the top dose activity, negative = active, usual class: inhibitors | HeLa A3G-eYFP + Vif (tagged APOBEC3G with the HIV-1 protein that degrades it), YFP fluorescence, overnight; further: potency means the concentration at half of the fitted maximal effect; on the % scale 0 is the no-effect control and ±100 the full control effect; nearly all actives have a fitted effect of over 60% in size
#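 HeLa cells stably expressing Vif and C-terminally eYFP-tagged A3G, seeded overnight at 37 deg C, then exposed to compound by pintool overnight at 37 deg C. Rise in yellow fluorescence (Ex 488/Em 500-530, Acumen) marks blocked Vif-driven A3G degradation.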
# GCN5L2 inh – inhibitors of human GCN5L2 histone acetyltransferase; hit rate 0.21% among 390,000; Q92830; Potency, µM (highest dose often 58.9 µM), inactives show at the top dose activity change, negative = inhibition, most hits filed as inhibitors; AID 504327; GCN5L2 HAT assay, ThioGlo1 CoA-SH fluorescence; further: potency means the concentration at half of the fitted maximal effect; on the % scale 0 is the no-effect control and ±100 the full control effect
#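 qHTS, 1536-well. 20nM enzyme, pH 7.5 HEPES/EDTA/Tween-20 buffer; 15 min compound preinc., RT. Start: 75uM H3(1-25), 70uM AcCoA, 50uM ThioGlo1. Read Ex340/Em540 at t=0 (autofluorescence flag) and t=20 min.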
# IL-2 act – activators of IL-2; IL-2 activation reporter assay, cell-based qHTS; stimulated with anti-CD3/CD4/CD28 beads; in transgenic mouse T cells; activation, % (series mostly up to about 46 µM); hit rate 0.065% among 360,000; AID 652025; in the data active means activation above about 50%; inconclusive means mostly about 30% to 49%; further: 0% is about no effect
#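 Readout: EGFP and DsRed signals by fluorescent plate cytometry. Unstimulated transgenic mouse T cells received compound 60 min before antibody-bead stimulation, then incubated 18 h at 37 degrees C.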
# Vif-A3F inh – blocks the Vif interaction with APOBEC3F | HeLa A3F-eYFP + Vif (tagged APOBEC3F with the HIV-1 protein that degrades it), YFP fluorescence increase | Potency, µM (series often up to 46.1 µM), without a hit: top-dose activity, negative = active | hit rate 0.2% among 390,000; further: potency means the concentration at half of the fitted maximal effect; % of control where 0% means no effect; nearly all actives have a fitted effect of over 65% in size
#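 HeLa cells stably expressing Vif plus C-terminally eYFP-tagged A3F were seeded, incubated overnight at 37 deg C, dosed with compound, incubated overnight again at 37 deg C. Yellow fluorescence (Ex 488/Em 500-530) reported blocked Vif-mediated A3F-eYFP degradation.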
# PKM2 act – increases activity of human pyruvate kinase M2; hit rate 0.34% among 260,000; Potency, µM (doses to about 57.5 µM), inactives show at the highest dose activation, actives largely listed as activators; purified PKM2, Kinase-Glo ATP luminescence, activation; response scale: 0% is enzyme alone, no compound; P14618; AID 1631; further: potency means the concentration at half of the fitted maximal effect; on the % scale 0 is the no-effect control and ±100 the full control effect; nearly all actives have a fitted effect of over 55% in size
#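 hPK-M2, >95% pure; 0.1 mM ADP / 0.5 mM PEP final; imidazole pH7.2 buffer w/ 7 mM MgCl2, 50 mM KCl; 1 h RT; Kinase-Glo lum. Intermediate enzyme activity for dual inhibitor/activator qHTS.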
# GoLoco inh red – RGS12 GoLoco-Gai1 interaction inhibition. P63096. Gai1:RGS12 GoLoco peptide FP, rhodamine, 10 min. Potency, µM (doses to about 61.6 µM), without a hit: at the highest dose activity, negative = inhibition, actives largely listed as inhibitors. hit rate 0.44% among 230,000. AID 880; active means well fitted inhibition curve with a large enough effect, not every such curve was filed as active; inactive means no such curve, though single readings can be large or run the other way; further: potency means the concentration at half of the fitted maximal effect; on the % scale 0 is the no-effect control and ±100 the full control effect; nearly all actives have a fitted effect of over 30% in size
# Target sequence (P63096 whole entry, looked up): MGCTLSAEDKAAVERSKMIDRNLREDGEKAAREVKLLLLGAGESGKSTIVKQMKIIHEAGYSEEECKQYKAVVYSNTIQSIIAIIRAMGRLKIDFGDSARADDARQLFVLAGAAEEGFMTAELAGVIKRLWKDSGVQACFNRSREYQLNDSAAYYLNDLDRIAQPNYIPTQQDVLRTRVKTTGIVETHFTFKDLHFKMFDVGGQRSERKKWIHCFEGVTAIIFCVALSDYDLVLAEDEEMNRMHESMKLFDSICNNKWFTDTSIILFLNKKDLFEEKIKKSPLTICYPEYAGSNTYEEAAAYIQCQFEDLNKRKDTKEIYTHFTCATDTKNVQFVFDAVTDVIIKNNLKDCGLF
# The depositor's hits bear a star; u = inconclusive; x = no result given; ! = a repeat was not active. Unless noted, the call rests on the fitted dose curve; in most records, active means well fitted curve in the direction sought with a large enough effect; inconclusive means small, poorly fitted or top-dose-only effect, or another doubt; inactive means no such curve, though single readings can be large; an effect the other way counts as inactive or inconclusive.
SMILES,Vif-APOBEC3G blk,GCN5L2 inh,IL-2 act,Vif-A3F inh,PKM2 act,GoLoco inh red
Oc1cc2c(cc1O)[C@H]1c3ccc(O)c(O)c3OC[C@@]1(O)C2,7%,u,14,-21%,x,4µM*!
CC(C)C[C@@H](CC(=O)N[C@@H](CCC(=O)O)CC(=O)O)NC(=O)[C@@H]1CCCC[C@H]1NC(=O)C[C@H](CCCN)NC(=O)C[C@H](Cc1c[nH]c2ccccc12)NC(=O)[C@@H]1CCCC[C@H]1N,x,x,x,x,x,-1%
CCOC(=O)c1ccc(-n2c(N)c(C(=O)NCc3ccco3)sc2=S)cc1,-1%,-26%,0,-5%,u,-2%
CCC(CC)=NNc1ccc(S(N)(=O)=O)cc1[N+](=O)[O-],2%,0%,2,0%,18µM*,7%
COc1ccc(C(C)(O)c2nc(-c3cccc(C(C)C)c3)cs2)cc1 (centres undefined),-15%,x,0,x,x,x
CCOC(=O)C(C(=O)OCC)[C@@H]1CS(=O)(=O)C[C@H]1C(C(=O)OCC)C(=O)OCC,-2%,1%,-1,2%,-6%,5%
O=C1/C(=C\c2cccc(O)c2)SC(=S)N1Cc1ccccc1,-14%,-17%,1,-15%,-1%,x
CC(=O)NCCN1C(=O)S/C(=C\c2cccs2)C1=O,5%,-19%,-1,2%,-6%,-12%
Cn1c2ccccc2c2ccc3c(c21)C(=O)C=CC3=O,-6%,x,-5,11µM*,x,x
CN(C(=O)COC(=O)c1ccc([N+](=O)[O-])cc1N)c1ccccc1,1%,-3%,77*,u,-1%,2%
CCc1ccc(S(=O)(=O)c2nnn3c2nc(NCCNC(C)=O)c2ccccc23)cc1,1%,-3%,1,3%,11µM*,5%
CCS(=O)(=O)N1Cc2ccccc2CC1C(=O)Nc1nccs1 (centres undefined),-8%,2%,0,-15%,0%,5%
Cc1ccc(-c2cc(C(=O)N3CC(C)OC(C)C3)c3ccccc3n2)o1 (centres undefined),-9%,22µM*,-3,-3%,x,x
O=C(Cn1nnc(-c2ccccc2Cl)n1)N1CCN(S(=O)(=O)c2ccc(Cl)cc2)CC1,2%,-10%,-2,-3%,7.9µM*,19%
O=C(O)c1cccc(N2C(=O)/C(=C/c3ccc(SCc4ccc(Cl)cc4)o3)SC2=S)c1,-11%,22µM*,0,u,-6%,85%
Cc1nc2c(C(=O)NCCc3ccc(Cl)cc3)c[nH]n2c(=O)c1Cc1ccccc1F,-14%,u,x,-10%,x,x
CCOC(=O)c1cc(-c2ccccc2)n(CCC(=O)N2CCN(c3ccccn3)CC2)c1C,-6%,-5%,-1,7%,-5%,-12%
On1onc2c3cc(-c4ccccc4)nc3ccc21,3.5µM*,-5%,0,u,3%,-4%
O=C(NCC1CCCO1)c1cc2ccccc2cc1O (centres undefined),0%,-9%,2,u,x,x
O=C(NCCCn1ccnc1)c1cc(-c2cccs2)on1,-3%,2.2µM*,-1,u,-9%,-21%
CN(C)c1ccc(C2C=C(c3ccc(Cl)cc3OC(F)F)Nc3ncnn32)cc1 (centres undefined),8.9µM*,-10%,0,x,13%,-10%
O=C(COc1ccc(Cl)cc1)NCC(c1ccco1)S(=O)(=O)c1ccc(Cl)cc1 (centres undefined),2%,-4%,x,-1%,x,x
CN(C)CCCNc1cc(O)c2c(c1O)C(=O)c1ccccc1C2=O,x,x,x,x,x,3.5µM*
NC(C(=O)O)c1cc(O)c(Cl)c(O)c1 (centres undefined),x,32µM*,x,x,x,-28%
Cc1ccc2nc(/C(C#N)=C/c3ccc(O)c(O)c3)[nH]c2c1,u,-3%,2,u,-1%,x
SMILES,Vif-APOBEC3G blk,GCN5L2 inh,IL-2 act,Vif-A3F inh,PKM2 act,GoLoco inh red
CCC(C)[C@H](NC(=O)N1CCCC1)C(=O)O (some centres undefined),-1%,-1%,0,0%,0%,-3%
O=c1c2ccccc2ncn1CCCOc1ccccc1[N+](=O)[O-],0%,1%,-2,-4%,2%,x
CCOc1ccc(NS(=O)(=O)c2ccc3c(c2)CCN3C(=O)C2CCC2)cc1,0%,-4%,0,0%,9%,-2%
O=C(Nc1ccccc1-c1nc2ccccc2[nH]1)c1ccc(N2C(=O)CCC2=O)cc1,u,0%,111*,11µM*,-7%,-9%
COc1ccccc1NNC(=O)C(O)(c1ccccc1OC)c1ccccc1OC,-7%,-4%,2,0%,-7%,-3%
CCCCCCCCCCCCCCCCOCCOCCOCCOCCOCCOCCOCCOCCOCCOCCOCCOCCOCCOCCOCCOCCOCCOCCOCCOCCO,x,5%,x,x,x,x
COc1ccc(S(=O)(=O)N2CCN(c3ccccc3F)CC2)cc1-c1noc(C)n1,-10%,16µM*,x,-7%,x,x
Cc1ccc2c(c1C)NC(=O)CC(c1ccccc1O)=N2,-4%,1%,20,11µM*,1%,6%
CC(=O)c1c(C)[nH]c(C(=O)Nc2ccc(C)c(S(=O)(=O)N(C)C)c2)c1C,-2%,0%,0,0%,11%,5%
O=C1OC(c2ccccc2)=N/C1=C\C=C\c1ccco1,6%,25µM*,2,-3%,14%,13%
O=C(NC(=S)N1CCN(c2ccccn2)CC1)c1ccccc1,2%,-4%,-1,22µM*,-7%,5%
CCCn1c(NCc2cccc(OC)c2OC)nc2ccccc21,0%,-4%,0,x,3%,4%
CCOC(=O)Cc1csc(NC(=O)CSc2nnnn2-c2ccc(F)cc2)n1,1%,-4%,0,1%,17%,3%
Cc1cc(O)c(CN(C)C)c2c1C(=O)/C(=C/c1ccco1)O2,1%,-13%,1,1%,x,x
CCSc1ccc2cc(OC)ccc2[n+]1CC,1%,u,-1,2%,7%,2.5µM*
CCOC(=O)N1CCc2c(sc3c2C(=O)NC(c2ccc(N(C)C)cc2)N3)C1 (centres undefined),u,-7%,x,11µM*,x,x
NS(=O)(=O)c1ccc(NC(=O)c2cc(-c3cccs3)nc3ccccc23)cc1,-5%,2%,-3,2%,0%,1%
O=C(O)CCS(=O)(=O)c1cccc2cccnc12,-1%,u,0,-1%,-3%,-5%
Cn1c(SCC(=O)Nc2ccccc2)nnc1-c1ccccc1,0%,2%,x,2%,x,x
O=S(=O)(Nc1ccccc1)c1ccc(-c2csnn2)cc1,-3%,0%,-1,3%,14µM*,3%

# Screens from PubChem.
